Results reported in PubChem BioAssay (NCI).
The panel holds about 79,000 compounds, 15% with a hit somewhere; the sample as a whole holds those more often. Rule as the data show it: active = growth inhibition above about 70%; inactive = the rest.

What was measured:
[1] = NCI Yeast Anticancer Drug Screen. Data for the rad50 strain (AID 155);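 also: 0% = growth of vehicle-only cultures of the same strain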; conditions: S. cerevisiae rad50 strain growth inhibition; at 50.0 µM; hits give high values
How it was run: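 Vehicle-treated cultures provide the reference for the growth inhibition reported for compound-exposed, repair-deficient yeast.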

[2] = NCI Yeast Anticancer Drug Screen. Data for the mec2-1 strain (AID 157); conditions: S. cerevisiae mec2-1 strain, at 50.0 µM, hits give high values
How it was run: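 Strain: mec2-1 (DNA repair/cell cycle alteration). Compound exposure, then growth measured; inhibition expressed relative to vehicle.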

[3] = NCI Yeast Anticancer Drug Screen. Data for the sgs1 mgt1 strain (AID 161);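 also: 0% = growth of cultures given vehicle only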; conditions: S. cerevisiae sgs1 mgt1 strain, at 50.0 µM, hits give high values
How it was run: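 Read-out: growth inhibition vs vehicle controls. Cells: mutant yeast strain deficient in DNA damage repair.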

[4] = NCI Yeast Anticancer Drug Screen. Data for the cln2 rad14 strain (AID 165);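 also: 0% = growth equal to vehicle treated cultures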; conditions: S. cerevisiae cln2 rad14 strain, at 50.0 µM, hits give high values
How it was run: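 Compounds are applied to the cln2 rad14 yeast strain, and growth is then compared with that of vehicle-treated cultures to give inhibition.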

[5] = NCI Yeast Anticancer Drug Screen. Data for the bub3 strain (AID 167); conditions: S. cerevisiae bub3 mutant strain, at 50.0 µM, hits give high values
How it was run: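 Mutant yeast screening strain plus compound; vehicle-treated cultures serve as the 0% inhibition reference.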

[6] = NCI Yeast Anticancer Drug Screen. Data for the mlh1 rad18 strain (AID 175); conditions: S. cerevisiae mlh1 rad18 strain growth inhibition; at 50.0 µM; hits give high values
How it was run: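 Read-out is yeast growth inhibition, calculated against vehicle-only controls. The compound was applied to a strain engineered with DNA damage repair alterations.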

Measured: growth inhibition

CC(NC(=O)c1ccccc1)C(=O)O (configuration not stated)
inactive: [1] 25.4% | [2] -6.4% | [3] -26.6% | [4] -24.2% | [5] 0.6% | [6] 27.7%

CC(C#N)(Nc1ccccc1)c1ccccc1 (configuration not stated)
inactive: [1] 0.6% | [2] 6.75% | [3] 6.9% | [4] -32.6% | [5] -10.7% | [6] -6.4%

CC1C(=O)C23CC1CCC2C12COC(O)C1C(C)(C)C(O)CC2OC3=O (configuration not stated)
inactive: [1] -10.4% | [2] -5.95% | [3] -12.7% | [4] 17.1% | [5] -43.6% | [6] -16.4%

CCOC(=O)CCC(NC(=O)c1ccc(OCc2ccc3nc(OC)c(OC)nc3c2)cc1)C(=O)OCC (configuration not stated)
inactive: [1] -14.2% | [2] -17.9% | [3] -21.6% | [4] 5% | [5] -4.75% | [6] 13.2%

Nc1nc2ccc(Br)cc2s1
inactive: [1] 9.3% | [2] 26.6% | [3] 35.9% | [4] 11.6% | [5] 32.5% | [6] 32.4%

N#CCCNc1ccc2c(c1)Cc1ccccc1-2
inactive: [1] 1.65% | [2] 3.4% | [3] 18.6% | [4] -14.2% | [5] 12.4% | [6] -27.5%

O=C(Nc1nc2ncn(CCNCCn3cnc4nc(NC(=O)c5ccccc5)[nH]c(=O)c43)c2c(=O)[nH]1)c1ccccc1
inactive: [1] -10.2% | [2] 14.1% | [3] 17.5% | [4] 25.9% | [5] 16.8% | [6] 17%

CCc1cc(CCC(=O)Nc2ccccc2[N+](=O)[O-])[nH]c(=S)n1
inactive: [1] -10.6% | [2] -20.8% | [3] 11.3% | [4] 12% | [5] -14.3% | [6] -11.2%

O=C(c1ccccc1)c1ccccc1O
inactive: [1] -16.6% | [2] -10.7% | [3] 11.4% | [4] 6.95% | [5] 10.7% | [6] 2.9%

CC1(C)OC(C(O)CO)C(C2COC(=S)O2)O1 (configuration not stated)
inactive: [1] 1.45% | [2] 15.9% | [3] 8.45% | [4] 33.5% | [5] 12.6% | [6] -1.8%

CC1=C(C)CC2(CC1)C(=O)C1(CCC(C)=C(C)C1)C2=O (configuration not stated)
inactive: [1] 25.2% | [2] 0.7% | [3] -2.8% | [4] 14.1% | [5] 17% | [6] 15.6%

O=C(O)CCC1CCc2cccc(OCC(=O)O)c2C1=O (configuration not stated)
inactive: [1] 2% | [2] -4.3% | [3] -16.2% | [4] 23.5% | [5] -4.4% | [6] -11.7%

O=C(/C=C/c1ccc(O)c(O)c1)c1ccc(O)cc1O
inactive: [1] -26.5% | [2] -27.9% | [3] -24.2% | [4] 4.05% | [5] -40.6% | [6] -38.9%

O=C(/C=N\O)Nc1ccccc1O
inactive: [1] 2.6% | [2] 4.3% | [3] -24.4% | [4] -11.6% | [5] -5.15% | [6] -1.9%

O=C(c1ccccc1)C12CCC3CC(CC(C3)C1)C2
inactive: [1] -18.1% | [2] 8.25% | [3] 11.5% | [4] 6.05% | [5] 16.4% | [6] 9.65%

Cc1c(O)ccc2c(O)c(NC(=O)c3ccc4c(c3)CCC(C)(C)O4)c(=O)oc12
inactive: [1] 4.95% | [2] -22.9% | [3] 7.95% | [4] -95.5% | [5] -21.5% | [6] 21.1%

CC(=O)NC(CCCN(Cc1ccccc1)C(=O)NCCCl)C(=O)NCc1ccccc1 (configuration not stated)
inactive: [1] 13.7% | [2] -25.5% | [3] 4.5% | [4] 5.7% | [5] -33.7% | [6] -18.6%

CC(=O)OC1Cc2ccccc2C1OC(C)=O (configuration not stated)
inactive: [1] -1.9% | [2] 9.4% | [3] -8.8% | [4] -9.8% | [5] -19.4% | [6] 7.1%

COc1cc(C2c3c(cc(OC)c(O)c3OC)C=C(C(=O)O)C2CO)cc(OC)c1O (configuration not stated)
inactive: [1] 9.05% | [2] 5.35% | [3] -2.95% | [4] 24.3% | [5] -2.1% | [6] 14.3%

COC(=O)/C=C(\C(=O)OC)C(C(=O)c1ccccc1)=P(c1ccccc1)(c1ccccc1)c1ccccc1
inactive: [1] -9.95% | [2] 8.7% | [3] -4.2% | [4] -26.5% | [5] 3.55% | [6] 1.15%

CCOC(=O)C1=C(C(=O)C(C)(C)C)C(c2ccc([N+](=O)[O-])cc2)C(C(=O)C(C)(C)C)=C(C(=O)OCC)N1
inactive: [1] 31.1% | [2] 21.4% | [3] 9.4% | [4] 27.4% | [5] 6.2% | [6] 14.3%

CCCCCC[N+]12CC=C3COC(=O)C(C)(O)C(C)(O)C(C)C(=O)OC(CC1)C32 (configuration not stated)
inactive: [1] 0.7% | [2] -6.15% | [3] -0.25% | [4] 13.7% | [5] -3.35% | [6] 7.85%

CO[C@@]12C[C@@H](C)[C@]34O[C@H]3C[C@]3(C)O[C@]43CC1=C(C)C(=O)O2
inactive: [1] 10.2% | [2] 1.2% | [3] 23.6% | [4] 7.5% | [5] 28.4% | [6] -64%

Cc1ccc(NC(=O)CSc2nnc(Cc3ccccc3)o2)c(C)c1
inactive: [1] -26.8% | [2] -63.2% | [3] -57.8% | [4] -22.8% | [5] -3.3% | [6] -54.9%

CCOC(=O)Nc1c(O)cccc1N1CCOCC1
inactive: [1] -14.1% | [2] 6.65% | [3] 25.9% | [4] -12.1% | [5] 7.4% | [6] -1.25%

O=C1CC2(CCCC2)C(=O)N1c1ccc(O)c(CN2CCCCC2)c1
inactive: [1] 7.6% | [2] -4.3% | [3] -19.6% | [4] 14.7% | [5] 6.35% | [6] 4.95%

Cc1ccn2c(CCc3nnc4cc(C)ccn34)nnc2c1
inactive: [1] -1.4% | [2] -33.4% | [3] -42.4% | [4] 0.4% | [5] -26.1% | [6] 12.3%

CN(C)c1ccc(/C=C2N=C(/C=C\c3ccccc3)OC\2=O)cc1
inactive: [1] -5.5% | [2] 4.75% | [3] -6.05% | [4] 0.25% | [5] 7.55% | [6] 9.45%

C/C(=N\N(C)S(=O)(=O)c1ccc(C)cc1)c1ccccc1
inactive: [1] 10.1% | [2] -6.9% | [3] -5.5% | [4] -30.1% | [5] -10.1% | [6] 0.65%

CCN(CC)CCNCc1ccc(Cl)cc1
inactive: [1] -16.5% | [2] -38.8% | [3] 3.95% | [4] 6.15% | [5] -8.7% | [6] -16.1%

Cc1cc(N=Cc2cccs2)cc(Cl)c1O
inactive: [1] 21.7% | [2] 14.4% | [3] 5.05% | [4] 12.2% | [5] 41.8% | [6] 24.8%

NCCNCCCNC(=O)c1cc(-c2ccccc2)nc2ccccc12
inactive: [1] -18.8% | [2] -6.35% | [3] -1.7% | [4] -11.9% | [5] 14.9% | [6] -3.95%

CCOc1ccc(N=C(NC(=O)c2ccccc2)SC)cc1
inactive: [1] -5.9% | [2] -0.7% | [3] -0.15% | [4] 23.3% | [5] 10.1% | [6] 0.65%

Nc1cccc(Nc2nc3ccccc3nc2NS(=O)(=O)c2ccccc2)c1
inactive: [1] 18.5% | [2] 22.6% | [3] 14.6% | [4] -11.3% | [5] -2.5% | [6] -9.1%

Cc1cc(C(F)(F)F)cc(-n2nc(NS(=O)(=O)c3cc(C)c(Cl)cc3S)nc2N)n1
inactive: [1] 13.1% | [2] 10.1% | [3] 15.4% | [4] -2.9% | [5] 4.5% | [6] 33.5%

N#C/C(=C\NC(=S)NCc1ccccc1)c1nc2ccccc2s1
inactive: [1] 54.1% | [2] 32.4% | [3] 53.5% | [4] 43.3% | [5] 30.5% | [6] 61.5%

CC(=O)Nc1cccc(OCOc2ccc([N+](=O)[O-])cc2)c1
inactive: [1] -4.65% | [2] 20.3% | [3] 30.4% | [4] -2.6% | [5] 22.6% | [6] 40.8%
